Experiment in all cases: NCI-60 one-dose screen, 48 h (100 = growth as untreated, 0 = no growth, -100 = all killed)
The test system of one experiment is NCI-H226 lung. The settings on record: 10 µM.
A further experiment deals with NCI-H322M lung. The settings on record: 10 µM.
Another experiment deals with HOP-62 NSCLC. The settings on record: 10 µM.
The next experiment deals with NCI-H460 lung. The settings on record: 10 µM.
In another experiment the test system is A549/ATCC NSCLC. The conditions noted are these: 10 µM.
A further experiment concerns 786-0 renal. The settings on record: 10 µM.
For the next experiment, the system named is DU-145 prostate. The settings on record: 10 µM.
Another experiment deals with SF-268 CNS. The conditions noted are these: 10 µM.
A further experiment deals with SF-295 CNS. The conditions noted are these: 10 µM.
A further experiment has as its system SF-539 CNS. The conditions noted are these: 10 µM.
The subject of another experiment is HCT-15 colon. The conditions noted are these: 10 µM.
The test system of a further experiment is HT29 colon. The settings on record: 10 µM.
In a further experiment the test system is SNB-75 CNS. The conditions noted are these: 10 µM.
A further experiment deals with SNB-19 CNS. The conditions noted are these: 10 µM.
In a further experiment the test system is PC-3 prostate. The conditions noted are these: 10 µM.
The subject of the next experiment is EKVX NSCLC. The settings on record: 10 µM.
For a further experiment, the system named is UO-31 renal. The conditions noted are these: 10 µM.
For the next experiment, the system named is ACHN renal. The settings on record: 10 µM.
A further experiment concerns HL-60(TB) leukemia. The settings on record: 10 µM unless noted.
In the next experiment the test system is MOLT-4 leukemia. The conditions noted are these: 10 µM.

Molecules are shown by their SMILES. Compounds without any hit were thinned out: in the full panel of roughly 83,000, 20% have a hit.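 Interpretation: 100, growth as untreated; towards 0, rising growth inhibition; 0, no net growth; 0 to -100, cell death. Compounds scoring below 10 were considered active.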 A number with no mark means an inactive call. Active and inactive are the calls of the source.

For seven compounds, growth results are on record in PubChem BioAssay (NCI).

Consider `C/C=C\C(=O)O[C@@H]1CC2O[C@@H]3C=C(C)C(=O)C[C@]3(C)[C@]1(C)[C@]21CO1`, for which the growth in the experiment on NCI-H226 lung was -20.5% (active); in the experiment with NCI-H322M lung it was -11% (active); in the experiment on HOP-62 NSCLC, -32.6% (active); in the experiment on NCI-H460 lung, 0.808% (active); in the experiment with A549/ATCC NSCLC it was -5.19% (active); with 786-0 renal, -20.2% (active). In addition, the growth in the experiment with DU-145 prostate is -15.1% (active); in the experiment with SF-268 CNS, 0.463% (active); in the experiment on SF-295 CNS it was -18.2% (active); in the experiment with SF-539 CNS, -31.9% (active); in the experiment with HCT-15 colon it was -5% (active); in the experiment on HT29 colon, -33.4% (active). Further, the growth in the experiment with SNB-75 CNS is -14.8% (active); in the experiment on SNB-19 CNS it was -10.5% (active); in the experiment with PC-3 prostate, -2.85% (active); in the experiment on EKVX NSCLC it was -2.36% (active); with UO-31 renal it was -12.4% (active); in the experiment with ACHN renal, -28.6% (active). Also, the growth in the experiment with HL-60(TB) leukemia was -47.3% (active); in the experiment with MOLT-4 leukemia, -26.4% (active).

With `CC(C)(O)/C=C/C(=O)[C@](C)(O)[C@H]1[C@H](O)C[C@@]2(C)[C@H]3CC=C4[C@@H](C[C@H](O)C(=O)C4(C)C)[C@]3(C)C(=O)C[C@]12C`, the growth with NCI-H226 lung is 12.7%; with NCI-H322M lung, 32.3%; in the experiment on HOP-62 NSCLC, 5.78% (active); in the experiment on NCI-H460 lung, 15.6%; in the experiment on A549/ATCC NSCLC it was 10.1%; in the experiment with 786-0 renal it was 1.91% (active). Besides, the growth in the experiment with DU-145 prostate is 14%; in the experiment with SF-268 CNS, -3.28% (active); with SF-295 CNS it was 7.51% (active); in the experiment with SF-539 CNS it was -31.5% (active); in the experiment on HCT-15 colon, 7.53% (active); in the experiment on HT29 colon it was 3.2% (active). Also, the growth with SNB-75 CNS is -39.4% (active); with SNB-19 CNS, 8.14% (active); with PC-3 prostate it was 11.4%; in the experiment on EKVX NSCLC it was 18.4%; in the experiment on UO-31 renal, -52.7% (active); in the experiment with ACHN renal, -1.68% (active). In addition, the growth is -3.29% (active) in the experiment with HL-60(TB) leukemia and 24.8% in the experiment on MOLT-4 leukemia.

Consider `CC1=C(CN(O)C(N)=O)C2=C(C)C3(CC3)[C@](C)(O)C(=O)C2=C1`, for which the growth in the experiment with NCI-H226 lung is 105%; with NCI-H322M lung it was 26.8%; in the experiment with HOP-62 NSCLC, 11.4%; in the experiment on NCI-H460 lung, 1.16% (active); in the experiment with A549/ATCC NSCLC it was 0.401% (active); in the experiment on 786-0 renal, 14.9%. Moreover, the growth with DU-145 prostate was 10%; in the experiment with SF-268 CNS it was 13.6%; in the experiment with SF-295 CNS, 0.35% (active); with SF-539 CNS, -1.94% (active); in the experiment on HCT-15 colon, 1.38% (active); with HT29 colon, 3.85% (active). The growth in the experiment on SNB-75 CNS is -22.2% (active); in the experiment with SNB-19 CNS, 32.5%; in the experiment with PC-3 prostate, 8.93% (active); in the experiment with EKVX NSCLC it was 8.16% (active); with UO-31 renal, -20.3% (active); with ACHN renal, -5.65% (active). In addition, the results for the growth in the experiment with HL-60(TB) leukemia and in the experiment with MOLT-4 leukemia were -16.6% (active) and 76.2%, respectively.

Regarding `N#Cc1nc(-c2ccccc2)oc1N1CCC(S(=O)(=O)F)CC1`, the growth in the experiment on NCI-H226 lung is 98.4%; in the experiment on NCI-H322M lung, 115%; with HOP-62 NSCLC, 95.9%; in the experiment with NCI-H460 lung, 106%; in the experiment with A549/ATCC NSCLC it was 102%; in the experiment with 786-0 renal it was 81.5%. Also, the growth was 101% in the experiment with DU-145 prostate; 92.3% in the experiment on SF-268 CNS; 100% with SF-295 CNS; 91.1% with SF-539 CNS; 103% with HCT-15 colon; 102% in the experiment with HT29 colon. Also, the growth with SNB-75 CNS was 102%; in the experiment on SNB-19 CNS, 98.6%; with PC-3 prostate, 99.3%; in the experiment with EKVX NSCLC, 103%; in the experiment on UO-31 renal, 86.7%; in the experiment on ACHN renal, 94.6%. Besides, the growth was 98.6% in the experiment with HL-60(TB) leukemia and 94.3% with MOLT-4 leukemia.

Consider `CCC(C)[C@H]1C(=O)O[C@H](C(C)C)C(=O)N(C)[C@@H](C(C)C)C(=O)O[C@H](C(C)C)C(=O)N(C)[C@@H](C(C)C)C(=O)O[C@H](C(C)C)C(=O)N1C` (stereo not given in full), for which the growth was 21.2% in the experiment with NCI-H226 lung; 14.3% in the experiment with NCI-H322M lung; 15% in the experiment with HOP-62 NSCLC; 7.94% (active) in the experiment on NCI-H460 lung; 14.5% in the experiment on A549/ATCC NSCLC; 20.9% in the experiment with 786-0 renal. The growth is 26.9% with DU-145 prostate; 21.9% with SF-268 CNS; 9.15% (active) in the experiment on SF-295 CNS; 19.1% in the experiment on SF-539 CNS; 14.6% in the experiment on HCT-15 colon; 9.91% (active) in the experiment on HT29 colon. Moreover, the growth with SNB-75 CNS is 2.63% (active); in the experiment with SNB-19 CNS, 21.6%; in the experiment with PC-3 prostate, 12.2%; with EKVX NSCLC it was 24%; in the experiment with UO-31 renal it was -10.8% (active); in the experiment with ACHN renal, 9.28% (active). For the same compound, the growth in the experiment with HL-60(TB) leukemia is -48.8% (active); in the experiment on MOLT-4 leukemia, -13% (active).

Turning to `CC1=C[C@H]2O[C@@H]3C[C@H]4OC(=O)/C=C\C=C\[C@H]([C@@H](C)O)OCC/C(C)=C/C(=O)OC[C@@]2(CC1)[C@]4(C)[C@]31CO1`, the growth in the experiment with NCI-H226 lung is -50.5% (active); with NCI-H322M lung, -19% (active); in the experiment with HOP-62 NSCLC, -42.9% (active); in the experiment with NCI-H460 lung, -7.38% (active); in the experiment with A549/ATCC NSCLC it was -25.6% (active); in the experiment with 786-0 renal, -43.6% (active). The growth in the experiment on DU-145 prostate was -17.5% (active); in the experiment with SF-268 CNS, -1.73% (active); with SF-295 CNS it was -37.5% (active); with SF-539 CNS, -39.2% (active); in the experiment on HCT-15 colon it was -18.6% (active); with HT29 colon, -27.7% (active). Further, the growth is -50.1% (active) in the experiment with SNB-75 CNS; -6.9% (active) with SNB-19 CNS; -23.9% (active) in the experiment on PC-3 prostate; -25.1% (active) with EKVX NSCLC; -29.4% (active) in the experiment with UO-31 renal; -16.1% (active) with ACHN renal. Further, the growth in the experiment with HL-60(TB) leukemia is -44.9% (active); in the experiment with MOLT-4 leukemia, -18.5% (active).

On to `CC(=O)O[C@@H]1C[C@H]2O[C@@H]3C=C(C)CC[C@]3(C)[C@]1(C)[C@]21CO1`, for which the growth in the experiment with NCI-H226 lung is 22.3%; with NCI-H322M lung, 18.8%; in the experiment with HOP-62 NSCLC, 6.11% (active); in the experiment on NCI-H460 lung it was 6.94% (active); in the experiment with A549/ATCC NSCLC, 12.8%; in the experiment on 786-0 renal, 7.07% (active). In addition, the growth in the experiment with DU-145 prostate is 16.8%; in the experiment with SF-268 CNS it was 15.3%; in the experiment with SF-295 CNS, 34.1%; with SF-539 CNS, -23.1% (active); in the experiment with HCT-15 colon it was 3.87% (active); in the experiment with HT29 colon, 8.97% (active). The growth is 29.4% with SNB-75 CNS; 3.18% (active) in the experiment on SNB-19 CNS; 24.8% in the experiment on PC-3 prostate; 26% in the experiment with EKVX NSCLC; 53.3% in the experiment with UO-31 renal; 23% with ACHN renal. In addition, the growth is -33.9% (active) in the experiment with HL-60(TB) leukemia and -9.55% (active) with MOLT-4 leukemia.
